# In PubChem BioAssay AID652154 (Broad Institute, 2013):
# In all, about 360,000 compounds went through this assay and about 4,200 (1.2%) were called active.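 How the source made its calls: active means mean replicate inhibition at least 60% with every replicate also reaching 60%; inconclusive means only one of the two criteria is met; inactive means mean below 60% and not all replicates reaching 60%.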 The full list was thinned out, with actives kept by preference.
# Assay: inhibitors of PAX8-driven TPO luciferase reporter, primary screen, RMG-I cells, single concentration (AID 652154);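 further: luciferase light reporting Pax8 driven TPO promoter activity; plate controls were median of neutral control wells for no effect and mitoxantrone controls for full effect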
# Conditions: SteadyGlo, 24 h, at 12.6 µM, hits give high values
row,SMILES,inhibition
1,COCC(=O)Nc1ccc2c(c1)C(=O)N(C)C[C@@H](OC)[C@H](C)CN(C(=O)c1cccnc1)[C@H](C)CO2,-16.5% (inactive)
2,Cn1c(=O)[nH]c(=O)c2c1nc(N1CCN(C(c3ccccc3)c3ccccc3)CC1)n2CCO,84.2% (active)
3,CCCc1cn(CC[C@H]2CC[C@@H](NS(=O)(=O)c3ccccc3Cl)[C@@H](CO)O2)nn1,-2.22% (inactive)
4,CN(C)C(=O)c1ccc(-c2ccc([C@H]3[C@H](CO)N4C(=O)CN(C(=O)C5CCCC5)C[C@@H]34)cc2)cc1,-16.1% (inactive)
5,CC(=O)N1CCCCN2[C@H](CO)[C@H](c3ccc(-c4ccccc4)cc3)[C@@H]2C1,8.11% (inactive)
6,CC(C)NC(=O)N[C@@H]1CC[C@H](CCn2cc(-c3ccccc3)nn2)O[C@H]1CO,-6.01% (inactive)
7,Cc1ccc(S(=O)(=O)Nc2ccc3c(c2)C(=O)N([C@@H](C)CO)C[C@@H](C)[C@H](CN(C)Cc2ccc(Cl)c(Cl)c2)OCCCC[C@@H](C)O3)cc1,75.8% (active)
8,COc1ccc(S(=O)(=O)Nc2cccc3c2O[C@@H](CN(C)Cc2ccc(-c4ccccc4)cc2)[C@H](C)CN([C@H](C)CO)C3=O)cc1,-16.5% (inactive)
9,Cc1ccc(S(=O)(=O)Nc2ccc3c(c2)C(=O)N([C@@H](C)CO)C[C@@H](C)[C@H](CN(C)Cc2ccc4c(c2)OCO4)OCCCC[C@@H](C)O3)cc1,-3.85% (inactive)
10,COc1ccc(NC(=O)N(C)C[C@H]2OCCCC[C@@H](C)Oc3ccc(NS(=O)(=O)c4ccc(F)cc4)cc3C(=O)N([C@@H](C)CO)C[C@@H]2C)cc1,1.37% (inactive)
11,CO[C@@H]1CN(C)C(=O)c2cc(NC(=O)c3cnccn3)ccc2OC[C@@H](C)N(CC2CC2)C[C@H]1C,6.97% (inactive)
12,O=C(N[C@H]1CC[C@H](CCNS(=O)(=O)c2ccc(F)cc2)O[C@H]1CO)C1CCC1,5.47% (inactive)
13,COc1ccccc1S(=O)(=O)N(C)C[C@H]1Oc2cc(C#CCC3CCCC3)ccc2S(=O)(=O)N([C@@H](C)CO)C[C@H]1C,77.3% (active)
14,Cc1ccc(S(=O)(=O)N[C@H]2CC[C@H](CC(=O)NCc3ccccc3F)O[C@@H]2CO)cc1,3.28% (inactive)
15,O=C(NCc1ccccc1Cl)[C@H]1[C@H](CO)[C@H]2Cn3c(cccc3=O)[C@H]2N1C(=O)C1CCC1,-12.8% (inactive)
16,C[C@@H]1CCCCO[C@H](CN(C)C(=O)c2ccccc2)[C@H](C)CN([C@H](C)CO)C(=O)c2cc(N(C)C)ccc2O1,12.7% (inactive)
17,Cc1cccc(NC(=O)c2ccc([N+](=O)[O-])o2)c1,86.2% (active)
18,CCCCc1c(-c2ccc(Br)cc2)ncn1CCc1ccccc1OC,74% (active)
19,C[C@H]1CCCCO[C@@H](CN(C)Cc2ccc3c(c2)OCO3)[C@@H](C)CN([C@@H](C)CO)C(=O)c2cc(NC(=O)Nc3ccc(F)cc3)ccc2O1,87.4% (active)
20,CC(=O)Nc1ccc2c(c1)C(=O)N(C)[C@@H]1CC[C@H](CC(=O)NCc3ccccc3)O[C@H]1CO2,-2.89% (inactive)
21,CC1=C(C(=O)OC2CCCCC2)C(c2ccccc2F)NC(=O)N1 (stereo unspecified),23.9% (inactive)
22,O=C(CCOc1ccccc1)NCc1ccccc1,-18.5% (inactive)
23,CCOC(=O)c1c(C)[nH]c(C)c1S(=O)(=O)NCCCc1ccco1,-4.09% (inactive)

row,SMILES,inhibition
1,C[C@@H]1CN([C@H](C)CO)C(=O)c2cccc(NC(=O)c3ccncc3)c2O[C@@H]1CN(C)C,-8.91% (inactive)
2,C[C@H](NC(=O)C[C@@H]1CC[C@@H]2[C@H](COC[C@@H](O)CN2C(=O)Nc2cc(Cl)cc(Cl)c2)O1)c1ccccc1,49.2% (inactive)
3,CS(=O)(=O)Nc1cccc(-c2cn3ccccc3n2)c1,-44.1% (inactive)
4,C[C@@H]1CN([C@@H](C)CO)C(=O)Cc2cc(NC(=O)CCCN(C)C)ccc2O[C@@H]1CN(C)Cc1ccc(-c2ccccc2)cc1,10.4% (inactive)
5,COCC(=O)Nc1ccc2c(c1)OC[C@H](C)N(C(=O)COC)C[C@@H](C)[C@H](OC)CN(C)C2=O,-25.8% (inactive)
6,C[C@@H]1CCCCO[C@H](CN(C)C(=O)NC2CCCCC2)[C@H](C)CN([C@H](C)CO)C(=O)c2cc(NS(=O)(=O)c3ccc(Cl)cc3)ccc2O1,53.7% (inactive)
7,C[C@@H]1CCCCO[C@@H](CN(C)Cc2ccc(C(F)(F)F)cc2)[C@H](C)CN([C@H](C)CO)C(=O)c2cc(NS(=O)(=O)c3ccc(F)cc3)ccc2O1,104% (active)
8,CN(Cc1ccc(F)cc1)C(=O)CN1C(=O)c2ccccc2S1(=O)=O,-2.85% (inactive)
9,CC(=O)N(C)C[C@@H]1Oc2cc(-c3cccnc3)ccc2S(=O)(=O)N([C@H](C)CO)C[C@H]1C,-6.51% (inactive)
10,O=S(=O)(NC1CCCCC1N1CCN(c2ccccc2F)CC1)c1ccccc1 (stereo unspecified),101% (active)
11,CN(C(=O)CCN1C(=O)/C(=C/c2ccccc2F)SC1=S)C1CCS(=O)(=O)C1 (stereo unspecified),74.1% (active)
12,CCC(=O)c1ccc(OC(=O)/C=C/c2cc(OC)c(OC)c(OC)c2)cc1,-5.71% (inactive)
13,CO[C@H]1CN(C)C(=O)c2ccc(NC(=O)C3CCC3)cc2OC[C@@H](C)NC[C@H]1C,9.77% (inactive)
14,COc1cc(SC)ccc1C(=O)Nc1nc(C)cs1,72.7% (active)
15,C[C@H]1CCCCO[C@@H](CN(C)Cc2ccccc2)[C@@H](C)CN([C@@H](C)CO)C(=O)c2cc(NC(=O)Cc3ccccc3)ccc2O1,-9.52% (inactive)
16,CC(C)NC(=O)Nc1ccc2c(c1)C(=O)N([C@@H](C)CO)C[C@@H](C)[C@H](CN(C)C(=O)Cc1ccccc1)OCCCC[C@H](C)O2,4.73% (inactive)
17,CC(C)NC(=O)Nc1ccc2c(c1)C(=O)N([C@H](C)CO)C[C@H](C)[C@H](CN(C)Cc1ccc(C(=O)O)cc1)OCCCC[C@@H](C)O2,2.34% (inactive)
18,C[C@@H]1CCCCO[C@H](CN(C)C(=O)Nc2ccc(C(F)(F)F)cc2)[C@H](C)CN([C@H](C)CO)C(=O)c2cc(NC(=O)Nc3ccc(C(F)(F)F)cc3)ccc2O1,17.5% (inactive)
19,CCCC#Cc1ccc([C@H]2[C@H](CO)N3CCCCN(S(=O)(=O)CC)C[C@@H]23)cc1,-26.1% (inactive)
20,O=C(NCCN1CCOCC1)c1ccc2c(c1)N(Cc1cccc(Cl)c1)C(=O)c1ccccc1S2(=O)=O,-1.71% (inactive)
21,CNC[C@H]1OCCCC[C@@H](C)Oc2ccc(NC(=O)c3ccncc3)cc2C(=O)N([C@H](C)CO)C[C@H]1C,-8.2% (inactive)
22,C[C@@H]1CN([C@@H](C)CO)C(=O)c2cc(NS(=O)(=O)c3ccccc3)ccc2O[C@H]1CN(C)CC1CC1,-3.75% (inactive)
23,C[C@@H]1CN([C@H](C)CO)C(=O)c2cc(NC(=O)c3ccncc3)ccc2O[C@@H]1CN(C)C(=O)Nc1ccc(F)cc1,-12.7% (inactive)
